Measurements from PubChem BioAssay AID588689 (Southern Research Specialized Biocontainment Screening …, 2011).
Hit rate of the full screen: of about 340,000 compounds, about 1,000 (0.29%) were called active. Rule as the data show it: inconclusive = inhibition above about 29% without an active follow-up result; inactive = below that. A selection follows. Entries with a potency or affinity are not part of this list.

Biological target: Genome polyprotein (Dengue virus type 2 (strain 16681-PDK53)) (UniProt P29991)
Test: flavivirus cap methylation enzyme inhibition – biochemical, confirmation dose response, primary screen (AID 588689)
Details: Dengue-2 NS5 methyltransferase capping enzyme assay, at 25 µM, stronger effect = higher value
[1] = measured here: pilot screen replicate inhibition

| Structure (SMILES) | inhibition | inhibition [1] [%] |
| --- | --- | --- |
| Cc1c(OCC(=O)N2CCC(C(N)=O)CC2)ccc2c3c(c(=O)oc12)CCCC3 | -4.35% (inactive) | – |
| CCOCCCNC(=O)CCc1nnc2n(CCC(C)C)c(=O)c3ccccc3n12 | -4.57% (inactive) | – |
| CCOc1cc(NC(=S)NCCCN2CCOCC2)c(OCC)cc1NC(=O)C1CCCCC1 | -10.9% (inactive) | – |
| CC(=O)Nc1ccc2c(c1)CCc1ccccc1-2 | -9.7% (inactive) | – |
| O=C(O)CCCc1ccc2c(c1)CCc1ccccc1-2 | -0.8% (inactive) | – |
| CCN(CC(=O)NCc1cccs1)S(=O)(=O)c1ccccc1Cl | 0% (inactive) | – |
| O=C(NCc1ccncc1)C(=O)NCC1OCCN1S(=O)(=O)c1ccc(F)cc1 (centres undefined) | -3.87% (inactive) | – |
| CCC(COC(C)=O)Nc1nc2c([nH]1)c(=O)n(C)c(=O)n2C (centres undefined) | 9.2% (inactive) | – |
| COC(=O)C1=C(C(=O)OC)C(c2cc([N+](=O)[O-])ccc2O)c2sc(=O)[nH]c2S1 (centres undefined) | -1.58% (inactive) | – |
| COC(=O)c1sc2ccccc2c1N | -9.74% (inactive) | – |
| COC(=O)c1cc(OC)nc2ccc(Br)cc12 | 4.64% (inactive) | – |
| COC(=O)C1=C(C(=O)OC)C(c2ccc(OC)c(OC)c2)c2sc(=O)[nH]c2S1 (centres undefined) | 18% (inactive) | – |
| Cc1ccnc(NC(=O)C2CCCN(c3ncnc4c3nc3n4CCCCC3)C2)c1 (centres undefined) | 0.45% (inactive) | – |
| COc1ccc(/C=N/N=C2/NC(=O)C(CC(=O)O)S2)cc1OCc1ccc(Cl)cc1 (centres undefined) | 13.3% (inactive) | – |
| COc1cc(/C=N/N=C2/NC(=O)C(CC(=O)O)S2)ccc1OCc1ccc(Cl)cc1 (centres undefined) | 16.7% (inactive) | – |
| COc1ccc(/C=N/N=C2/NC(=O)C(CC(=O)O)S2)cc1OCc1ccccc1Cl (centres undefined) | 17.8% (inactive) | – |
| COc1cc(/C=N/NC(=O)CC2(C)OCCCO2)ccc1OCc1ccc(Cl)cc1Cl | -4.47% (inactive) | – |
| CCOc1cc(/C=N/N=C2/NC(=O)C(CC(=O)O)S2)ccc1OCc1ccc(Cl)cc1Cl (centres undefined) | 25.1% (inactive) | – |
| CCOc1cc(/C=N/NC(=O)CSc2nnc(C)s2)ccc1OCc1ccccc1Cl | 8.09% (inactive) | – |
| O=C1CCc2nc3ccccc3c(=O)n2N1 | -1.38% (inactive) | – |
| COc1cccc(C(CNc2ccc(S(=O)(=O)N3CCN(C)CC3)cc2[N+](=O)[O-])N(C)C)c1 (centres undefined) | 2.89% (inactive) | – |
| Cc1onc(-c2c(F)cccc2Cl)c1C(=O)NNC(=O)C1CCN(Cc2cccc(F)c2)CC1 | -7.02% (inactive) | – |
| COc1ccc(S(=O)(=O)NNC(=O)c2cccs2)cc1 | -2.33% (inactive) | – |

| Structure (SMILES) | inhibition | inhibition [1] [%] |
| --- | --- | --- |
| COc1cc(C(=O)Nc2c(C(=O)O)[nH]c3ccccc23)cc(OC)c1OC | -6.62% (inactive) | – |
| COc1ccc(S(=O)(=O)Nc2c(C(=O)O)[nH]c3ccccc23)cc1OC | 1.6% (inactive) | – |
| O=c1[nH]c2ccccc2c(O)c1-c1ccccc1[N+](=O)[O-] | -7.29% (inactive) | – |
| O=C(O)c1[nH]c2ccc([N+](=O)[O-])cc2c1-c1ccccc1 | 10.3% (inactive) | – |
| CSc1nsc(SCC(=O)Nc2ccc(NC(C)=O)cc2)n1 | 2.42% (inactive) | – |
| COc1ccccc1CNS(=O)(=O)c1cccc2nsnc12 | 3.22% (inactive) | – |
| Cc1ccc(NC(=O)CSCC(=O)NCc2cccc(C(F)(F)F)c2)cc1 | 0.73% (inactive) | – |
| O=C(CSc1nc(O)c(C(c2ccccc2)c2ccccc2)c(=O)[nH]1)N1CCOCC1 | -5.31% (inactive) | – |
| Cc1ccccc1-n1cnnc1SCC(=O)Nc1cccnc1Cl | 2.99% (inactive) | – |
| CCCCOC(=O)c1ccc(NC(=O)C(=O)NCc2cccnc2)cc1 | -1.56% (inactive) | – |
| N=C1C(c2nc3ccccc3s2)=C(O)CN1Cc1ccco1 | -1.36% (inactive) | – |
| Nc1nc(CSC(=S)N2CCOCC2)nc(Nc2ccccc2)n1 | 1.28% (inactive) | – |
| Cc1ccc(CNC(=O)C2CCC(=O)N2C(C)C)cc1 (centres undefined) | -1.99% (inactive) | – |
| O=C(NN1C(=O)/C(=C/c2ccc(O)c([N+](=O)[O-])c2)SC1=S)c1ccccc1Cl | -3.59% (inactive) | – |
| COc1cc(/C=C2\SC(=O)N(c3ccccc3Cl)C2=O)cc([N+](=O)[O-])c1O | -6.99% (inactive) | – |
| CCc1cccc(N(C(=O)c2csnn2)C(C(=O)NC(C)(C)C)c2ccccn2)c1 (centres undefined) | -5.18% (inactive) | – |
| CCC(C)NC(=O)Nc1ccccc1C (centres undefined) | -2.79% (inactive) | – |
| CCC(=O)c1ccc(OCC(O)CN2CCN(S(=O)(=O)N3CCCCC3)CC2)cc1 (centres undefined) | 5.46% (inactive) | – |
| O=c1oc2ccccc2c2c1C(O)CO2 (centres undefined) | -7.16% (inactive) | – |
| Cc1c(O)c2ccccc2oc1=O | -7.95% (inactive) | – |
| OCC1OC2C(NC(=S)N2c2ccccc2)C(O)C1O (centres undefined) | 0.77% (inactive) | – |
| COc1ccc(C(c2c(C)[nH][nH]c2=O)c2c(C)[nH][nH]c2=O)cc1Br | -3.47% (inactive) | – |
| Nc1ccccc1O | -6.55% (inactive) | – |

| Structure (SMILES) | inhibition | inhibition [1] [%] |
| --- | --- | --- |
| Oc1ccccc1O | 0.73% (inactive) | – |
| O=C(Nc1ccc2c(c1)OCO2)N1CCN(Cc2ccco2)CC1 | 0% (inactive) | – |
| COc1ccc(N2C(=O)/C(=C/c3ccc([N+](=O)[O-])cc3)N=C2C)c(OC)c1 | -3.69% (inactive) | – |
| COc1ccc(OC)c(N2C(=O)c3cccnc3C2=O)c1 | 0.65% (inactive) | 1.22 |
| COc1ccc(OC)c(N2C(=O)CCCC2=O)c1 | -1.93% (inactive) | – |
| COc1ccc(NCc2ccc([N+](=O)[O-])s2)c(OC)c1 | 7.28% (inactive) | – |
| COc1ccc(NC(=S)N2CCC(C(=O)c3ccc(C)cc3)CC2)cc1 | -11.5% (inactive) | – |
| Cc1ccc(C2=NNC(C(O)C(O)C(O)CO)S2)cc1 (centres undefined) | -8.04% (inactive) | – |
| O=C(CCN1C(=O)/C(=C/c2ccccc2Cl)SC1=S)Nc1ccccn1 | 1.55% (inactive) | – |
| COc1ccccc1/C=C1\SC(=S)N(CCC(=O)Nc2ccc(C(=O)O)c(O)c2)C1=O | 19.8% (inactive) | – |
| O=C(CCN1C(=O)S/C(=C/c2ccc(F)cc2)C1=O)Nc1ccc(O)c(C(=O)O)c1 | 19.6% (inactive) | – |
| O=C(CCN1C(=O)/C(=C\C=C\c2ccccc2)SC1=S)Nc1ccc(C(=O)O)cc1 | 9.75% (inactive) | – |
| O=C(CCN1C(=O)/C(=C/c2cccs2)SC1=S)Nc1ccc(C(=O)O)c(O)c1 | 15% (inactive) | – |
| O=C(CCN1C(=O)/C(=C/c2ccccc2Cl)SC1=S)NNC(=O)c1ccccc1O | -5.13% (inactive) | – |
| O=C(CN1C(=O)S/C(=C\C=C\c2ccccc2)C1=O)Nc1ccccc1C(=O)O | 24.3% (inactive) | – |
| O=C(CCN1C(=O)S/C(=C/c2ccccc2)C1=O)Nc1ccc(C(=O)O)c(O)c1 | 25.9% (inactive) | – |
| CCN(Cc1nc2cc(Cl)ccc2c(=O)[nH]1)C(=O)c1cccc(NC(=O)c2cccs2)c1 | -6.19% (inactive) | – |
| Cc1ccc(NC(=O)CCC(=O)c2ccccc2)cc1 | -17.5% (inactive) | – |
| Cc1ccc(S(=O)(=O)NCCN2CCOCC2)c(C)c1C | 3.68% (inactive) | – |
| O=C(Cc1ccc(Cl)cc1)N1CCC2(CC1)NCCc1[nH]cnc12 | -10.7% (inactive) | – |
| Cc1cc(NC(=O)CCC(=O)N(c2ccc(F)cc2)C(C(=O)NC2CCCC2)c2cccnc2)no1 (centres undefined) | 6.51% (inactive) | – |
| O=C(CCCN1C(=O)/C(=C/c2ccc3c(c2)OCO3)SC1=S)Nc1cccc(C(=O)O)c1 | 0.32% (inactive) | – |
| O=C(CCN1C(=O)/C(=C/c2ccc3c(c2)OCO3)SC1=S)Nc1ccccc1 | 2.89% (inactive) | – |

| Structure (SMILES) | inhibition | inhibition [1] [%] |
| --- | --- | --- |
| CC(C)c1ccc(C2N3CC4([N+](=O)[O-])CN2CC([N+](=O)[O-])(C3)C4(C)C)cc1 (centres undefined) | -2.65% (inactive) | – |
| COc1ccc(C)cc1CN1C(=O)c2ccccc2C1=O | -12.4% (inactive) | – |
| COc1ccc2c(c1)C(=O)N(c1ccccc1OC)C(=O)C2 | 0.7% (inactive) | – |
| COc1ccc(/C=C2/NC(=O)N(Cc3ccccc3F)C2=O)cc1OC | 0.77% (inactive) | – |
| COc1ccc(C=O)cc1CN1C(=O)c2ccccc2C1=O | 5.3% (inactive) | – |
| COc1ccc(/C=C2\C(=O)NC(=O)c3ccccc32)cc1OC | 25.5% (inactive) | – |
| COc1ccccc1N1C(=O)Cc2ccccc2C1=O | 1.63% (inactive) | – |
| O=c1cc(Cl)[nH]c(=O)n1Cc1ccc(F)cc1 | -9.54% (inactive) | – |
| Cc1cc(C)cc(NC(=O)c2ccc(NC(=O)c3ccco3)cc2)c1 | -0.32% (inactive) | – |
| N#CCC(=O)Nc1ccc(C(=O)NNC(=O)CCN2CCN(c3ccccc3)CC2)cc1 | -13.1% (inactive) | – |
| CCC[C@@H](CN1CCC[C@H]1CN1C(N)=NC[C@H]1CC(C)C)N1C[C@@H](Cc2ccccc2)N(CCCC2CCCC2)C1=N | -0.66% (inactive) | -1.83 |
| CC(CN1CCN(Cc2ccccc2)CC1)OC(=O)c1ccco1 (centres undefined) | 2.3% (inactive) | – |
| Cc1ccc(/C=C(\CCC(=O)O)c2nc3ccccc3s2)cc1[N+](=O)[O-] | 13.8% (inactive) | – |
| O=C(O)C/C(=C\c1ccc(N2CCOCC2)c([N+](=O)[O-])c1)c1nc2ccccc2s1 | 6.96% (inactive) | – |
| O=C(O)CC/C(=C\c1ccc(N2CCOCC2)c([N+](=O)[O-])c1)c1nc2ccccc2s1 | 24% (inactive) | – |
| CN(c1ccccc1)c1ccc(/C=C(\CCC(=O)O)c2nc3ccccc3s2)cc1[N+](=O)[O-] | 26.1% (inactive) | – |
| COc1ccc(NC(=O)C2CCCCN2S(=O)(=O)c2ccc(F)cc2)cc1 (centres undefined) | -2.91% (inactive) | – |
| Cc1csc2nc(=O)c3ccccc3n12 | -0.7% (inactive) | – |
| Cc1cccc(NCc2cc(Cl)cc(Cl)c2O)n1 | -2.76% (inactive) | – |
| Oc1c(Cl)cc(Cl)cc1CNc1nc2ccccc2[nH]1 | -17.7% (inactive) | – |
| O=C(CSc1nnc2scc(-c3ccccc3)n12)NCc1ccc2c(c1)OCO2 | -2.59% (inactive) | – |
| NC1=C(Cl)C(=O)c2ccccc2C1=O | -5.02% (inactive) | – |
| Nc1c(Cl)cc2c(c1Oc1ccccc1)C(=O)c1ccccc1C2=O | 0% (inactive) | – |
